From PubChem BioAssay (NCATS)
“And” between values parts separate entries of the source, which are not always exact repeats. Identical values can stand only once. Inconclusive results are not listed. Where a structure was tested more than once in an assay, its records may differ in their call. The source made the active and inactive calls. Unless noted, calls come from the whole dose curve; as a rule, active = well fitted curve in the direction sought with a large enough effect; inconclusive = small, poorly fitted or top-dose-only effect, or another doubt; inactive = no such curve, though single readings can be large; an effect the other way counts as inactive or inconclusive. Peptide text beside a SMILES is read from it.

Tests used:
[1] = target: Voltage-gated inwardly rectifying potassium channel KCNH2 (Homo sapiens) (UniProt Q12809); assay: qHTS Assay for Small Molecule Inhibitors of the Human hERG Channel Activity (AID 588834);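 note: lower thallium flux fluorescence means stronger hERG block; nearly all actives have a fitted effect of over 50% in size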; note: potency is the fitted concentration of half-maximal effect
Outline: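 Homogeneous FluxOR thallium flux assay using hERG-expressing U2OS cells (BacMam). Compound treatment about 10 minutes preceded stimulation; reduced fluorescence taken as channel block.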

[2] = target: Luciferin 4-monooxygenase (Photinus pyralis) (UniProt P08659); assay: Biochemical firefly luciferase enzyme assay for NPC (AID 624030);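 note: purified P. pyralis luciferase at 10 nM with luciferin and ATP substrate; 0% = DMSO and -100% = full luciferase inhibition by PTC124 control; nearly all actives have a fitted effect of over 70% in size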
Outline: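 Direct inhibition of firefly luciferase enzyme (10 nM final, 50 mM Tris Acetate) assessed by luminescence within 5 minutes. Percent activity scaled between DMSO and PTC124 positive control, with concentration-effect curves classified by fit quality and response.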

[3] = S16 Schwann cell viability assay (CellTiter-Glo assay) (AID 624031); note: nearly all actives have a fitted effect of over 70% in size; note: potency is the fitted concentration of half-maximal effect
Outline: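 Following overnight culture in 10% FBS DMEM, parental S16 rat Schwann cells are dosed for 24 h at 37 °C. Viability is read as CellTiter-Glo luminescence and expressed as % activity relative to DMSO (0%) and no-cell wells.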

[4] = S16 Schwann cell PMP22 intronic element firefly luciferase assay (AID 624032); note: nearly all actives have a fitted effect of over 30% in size; note: potency is the fitted concentration of half-maximal effect
Outline: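 Luciferase reporter of PMP22 intronic-element expression in stably transfected S16 rat Schwann cells, read by ONE-Glo luminescence after 24 h compound exposure at 37 C. Activity scaled between DMSO (0%) and positive-control PTC124; concentration-effect curves quality-classified.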

[5] = target: Retinoic acid receptor RXR-alpha (Homo sapiens) (UniProt P19793); assay: qHTS assay for small molecule agonists of retinoid X receptor alpha signaling (AID 588544; calls by dose curve;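 note: 0% = DMSO basal wells and 100% = reference agonist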)
[6] = target: Thyroid hormone receptor beta (Homo sapiens) (UniProt P10828); assay: qHTS assay for small molecule agonists of thyroid hormone receptor beta signaling (AID 588545; calls by dose curve;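 note: 0% = DMSO only and 100% = 10 nM T3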)
Outline: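 TR-UAS-bla-GripTite HEK 293 cells in medium with 2% charcoal/dextran FBS, 0.1 mM NEAA and 1 mM sodium pyruvate were treated with titrated compounds for 18 hrs at 37 C. Beta-lactamase reporter was read with CCF4 dye (ex 405, em 460/530 nm); EC50 from Hill fits.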

[7] = qHTS assay for small molecule antagonists of retinoid X receptor alpha signaling (AID 588546; active = well fitted inhibition curve with a large enough effect in the signal ratio, with a control signal flat, not every such curve was filed as active; the % refers to the signal ratio;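 note: cells stimulated with 9-cis-retinoic acid as agonist; % is set by controls: 0 for no effect and ±100 for the full control effect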); details: HEK293T RXRa-UAS-bla, beta-lactamase ratio, antagonist mode; measured here: W530 green channel, cytotoxicity proxy
Outline: (§1)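 Beta-lactamase reporter inhibition, read as CCF4 fluorescence ratio (ex 405, em 460/530 nm) after 2 h at RT. HEK293T UAS-bla cells, 2500/well, were stimulated with 9-cis-RA at 500 or 100 nM final alongside test compound for 18 h at 37 C.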

[8] = target: Retinoic acid receptor RXR-alpha (Homo sapiens) (UniProt P19793); assay: as above; details: HEK293T RXRa-UAS-bla, beta-lactamase ratio, antagonist mode
Outline: as §1

[9] = target: Thyroid hormone receptor beta (Homo sapiens) (UniProt P10828); assay: qHTS assay for small molecule antagonists of thyroid hormone receptor beta signaling (AID 588547; active = well fitted inhibition curve with a large enough effect in the signal ratio, with a control signal flat, not every such curve was filed as active; the % refers to the signal ratio;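 note: cells stimulated with 0.4 nM T3 agonist during compound exposure; % is set by controls: 0 for no effect and ±100 for the full control effect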); details: TR-UAS-bla HEK293, beta-lactamase ratio, antagonist mode, 18 h
Outline: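 Inhibition of T3-driven (0.4nM final) beta-lactamase reporter activity was measured over 0.59 nM to 92 uM compound after 18 h at 37 C. The cells were GripTite HEK293 TR-UAS-bla in charcoal/dextran-stripped serum, with CCF4 ratio read-out and IC50 from Hill fits.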

[10] = S16 Schwann cell PMP22 intronic element beta-lactamase assay (AID 624044; calls by dose curve; note: nearly all actives have a fitted effect of over 15% in size; note: potency is the fitted concentration of half-maximal effect)
Outline: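 Beta-lactamase reporter under a PMP22 intronic regulatory element in stable S16 rat Schwann cells; 24 h compound exposure. 460 nm blue signal normalized between DMSO (0%) and potassium clavulanate, with 535 nm FRET tracking viability; curves classed by r2 and response.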

[11] = target: Glutaminase kidney isoform, mitochondrial (Homo sapiens) (UniProt O94925); assay: qHTS for Inhibitors of Glutaminase (GLS): LOPAC Validation (AID 624146);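 note: glutamate product detected by oxidase and peroxidase coupled Amplex red fluorescence gain; % is set by controls: 0 for no effect and ±100 for the full control effect; nearly all actives have a fitted effect of over 60% in size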
Outline: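 Read-out is an Amplex red fluorescence increase coupled through glutamate oxidase and HRP, measured before and after 30 min room-temperature incubation. hKGA is in 45 mM KH2PO4 (pH 8.2) with 0.02% Tween-20; glutamine added as 1mM solution.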

[12] = qHTS of Trypanosoma Brucei Inhibitors: LOPAC Validation (AID 624147); note: 0% is about no effect
Outline: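 Glycolytic pyruvate kinase of T. brucei was incubated with substrate, test compound and 130 uM ADP for 45 minutes at room temperature. Luminescent Kinase-Glo Plus signal was measured after 10 minutes.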

[13] = target: Glucagon-like peptide 1 receptor (Homo sapiens) (UniProt P43220); assay: qHTS of GLP-1 Receptor Agonists: LOPAC Validation (AID 624148);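 note: luminescence from a luciferase reporter switched on by cAMP; 0% is about no effect; higher luminescence signal means agonism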
Outline: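 Agonism scored as increased luciferase luminescence driven by cAMP in HEK293 clones carrying GLP-1R. Cells settled 12 hours, received compound for 4-6 hr at 37 deg C, 5% CO2, and were read after 12 min detection reagent at RT.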

[14] = HTS Assay for Allosteric Antagonists of the Human D2 Dopamine Receptor: Hit Validation in HTRF (AID 624455);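 note: stable D1 dopamine receptor cell line scored for blocking the D1 response; % is set by controls: 0 for no effect and ±100 for the full control effect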
Outline: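 Inhibition of the D1-mediated response was measured by HTRF. Cells used were a line stably expressing the D1 dopamine receptor.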

[15] = Cytotoxicity counterscreen for NFkB agonists and antagonists (AID 624476); note: potency is the fitted concentration of half-maximal effect
[16] = qHTS Assay for Identification of Small Molecule Agonists for NFkB Signaling Pathway. (AID 624478);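 note: compounds tested together with TNF alpha at its EC50 of 10 pM; 0% is about no effect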
Outline: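 Compounds were added with 10 pM TNF alpha (EC50 level) to ME-180 NFkB-bla cells in low-serum Opti-MEM and incubated 5 hrs at 37 C. Beta-lactamase FRET read-out used 405 nm excitation and 460 and 530 nm emission.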

[17] = qHTS Assay for Identification of Small Molecule Antagonists for NFkB Signaling Pathway. (AID 624479; calls by dose curve;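 note: pathway stimulated with TNF alpha; % is set by controls: 0 for no effect and ±100 for the full control effect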)
[18] = Cell Proliferation Assay against the TMD8 Cell Line (AID 651645); details: TMD8 DLBCL cell line proliferation/viability; at 46.1 µM (top of the series) unless noted;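 note: cells exposed to compound for 48 h before reading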
Outline: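 Cell viability of the ABC DLBCL line TMD8 is measured by CellTiter-Glo luminescence following a 48-hour incubation with compound. Percent activity uses DMSO as 100% and 9.2 uM bortezomib (final) as 0%.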

[19] = Cell Proliferation Assay against the TMD8 Cell Line (Caspase readout at 16 hrs) (AID 651712);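 note: 0% = DMSO and 100% = 9.2 µM bortezomib caspase activation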
Outline: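 Caspase-Glo luminescence measured apoptosis after a 16 h, 37 C compound exposure of TMD8 cells (500 cells/well, 5% FBS RPMI). DMSO set 0% and bortezomib at 9.2 uM final set 100% activity.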

Sequence of Voltage-gated inwardly rectifying potassium channel KCNH2 (Homo sapiens) (Q12809 whole entry, looked up): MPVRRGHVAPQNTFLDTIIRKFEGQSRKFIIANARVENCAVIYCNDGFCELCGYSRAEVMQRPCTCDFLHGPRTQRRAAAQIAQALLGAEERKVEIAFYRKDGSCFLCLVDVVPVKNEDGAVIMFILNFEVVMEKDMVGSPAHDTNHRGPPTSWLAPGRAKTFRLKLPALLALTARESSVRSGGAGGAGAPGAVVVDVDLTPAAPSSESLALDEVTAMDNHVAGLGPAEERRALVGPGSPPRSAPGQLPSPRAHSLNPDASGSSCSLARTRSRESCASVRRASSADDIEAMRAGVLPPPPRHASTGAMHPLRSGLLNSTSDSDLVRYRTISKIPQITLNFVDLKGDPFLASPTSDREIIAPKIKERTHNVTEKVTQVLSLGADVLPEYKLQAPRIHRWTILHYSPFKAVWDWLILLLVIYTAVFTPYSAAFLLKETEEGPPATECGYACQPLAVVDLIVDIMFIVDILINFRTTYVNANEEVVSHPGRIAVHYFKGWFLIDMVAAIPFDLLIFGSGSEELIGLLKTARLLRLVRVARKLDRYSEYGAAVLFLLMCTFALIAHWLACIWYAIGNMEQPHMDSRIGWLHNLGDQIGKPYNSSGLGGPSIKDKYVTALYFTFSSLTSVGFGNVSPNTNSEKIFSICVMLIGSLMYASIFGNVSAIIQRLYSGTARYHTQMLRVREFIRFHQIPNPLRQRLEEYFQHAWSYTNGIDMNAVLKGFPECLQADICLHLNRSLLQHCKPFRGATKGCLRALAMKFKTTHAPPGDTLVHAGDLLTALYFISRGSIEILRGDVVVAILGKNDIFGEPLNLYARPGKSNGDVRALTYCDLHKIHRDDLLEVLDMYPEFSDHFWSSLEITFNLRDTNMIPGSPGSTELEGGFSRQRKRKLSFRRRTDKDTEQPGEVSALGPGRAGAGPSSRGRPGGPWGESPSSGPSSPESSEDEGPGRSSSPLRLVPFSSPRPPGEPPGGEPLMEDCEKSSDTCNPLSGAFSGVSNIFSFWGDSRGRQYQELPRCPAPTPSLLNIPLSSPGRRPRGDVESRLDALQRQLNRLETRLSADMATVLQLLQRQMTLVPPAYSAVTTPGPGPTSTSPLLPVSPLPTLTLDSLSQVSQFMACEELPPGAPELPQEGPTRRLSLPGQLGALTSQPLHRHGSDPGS
Sequence of Retinoic acid receptor RXR-alpha (Homo sapiens) (P19793 whole entry, looked up): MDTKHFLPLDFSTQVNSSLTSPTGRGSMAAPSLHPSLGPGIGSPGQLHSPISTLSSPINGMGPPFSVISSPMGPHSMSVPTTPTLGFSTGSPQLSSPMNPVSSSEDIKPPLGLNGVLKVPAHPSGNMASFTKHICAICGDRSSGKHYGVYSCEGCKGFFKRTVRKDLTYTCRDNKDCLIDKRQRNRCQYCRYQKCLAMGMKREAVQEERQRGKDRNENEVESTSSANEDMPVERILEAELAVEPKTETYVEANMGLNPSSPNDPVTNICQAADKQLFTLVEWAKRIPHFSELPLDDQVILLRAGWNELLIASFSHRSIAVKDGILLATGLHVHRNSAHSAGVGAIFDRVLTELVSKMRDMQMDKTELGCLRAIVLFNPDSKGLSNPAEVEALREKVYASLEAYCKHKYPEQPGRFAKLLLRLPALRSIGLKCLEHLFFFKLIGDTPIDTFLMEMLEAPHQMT
Sequence of Luciferin 4-monooxygenase (Photinus pyralis) (P08659 whole entry, looked up): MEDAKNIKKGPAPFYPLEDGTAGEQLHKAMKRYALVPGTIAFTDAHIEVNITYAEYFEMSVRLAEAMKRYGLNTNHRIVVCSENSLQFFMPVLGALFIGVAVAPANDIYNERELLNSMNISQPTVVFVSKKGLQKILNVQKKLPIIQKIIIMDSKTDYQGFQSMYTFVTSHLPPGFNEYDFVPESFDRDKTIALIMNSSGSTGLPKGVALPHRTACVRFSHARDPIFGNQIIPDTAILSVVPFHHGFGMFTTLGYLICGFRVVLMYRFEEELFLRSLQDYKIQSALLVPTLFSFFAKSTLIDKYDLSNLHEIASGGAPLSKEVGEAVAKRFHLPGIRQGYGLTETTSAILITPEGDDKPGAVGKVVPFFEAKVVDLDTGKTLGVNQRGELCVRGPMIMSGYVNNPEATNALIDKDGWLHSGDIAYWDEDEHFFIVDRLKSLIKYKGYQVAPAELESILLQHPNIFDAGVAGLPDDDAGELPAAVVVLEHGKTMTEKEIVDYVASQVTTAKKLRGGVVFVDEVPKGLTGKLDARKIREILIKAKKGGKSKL
Sequence of Thyroid hormone receptor beta (Homo sapiens) (P10828 whole entry, looked up): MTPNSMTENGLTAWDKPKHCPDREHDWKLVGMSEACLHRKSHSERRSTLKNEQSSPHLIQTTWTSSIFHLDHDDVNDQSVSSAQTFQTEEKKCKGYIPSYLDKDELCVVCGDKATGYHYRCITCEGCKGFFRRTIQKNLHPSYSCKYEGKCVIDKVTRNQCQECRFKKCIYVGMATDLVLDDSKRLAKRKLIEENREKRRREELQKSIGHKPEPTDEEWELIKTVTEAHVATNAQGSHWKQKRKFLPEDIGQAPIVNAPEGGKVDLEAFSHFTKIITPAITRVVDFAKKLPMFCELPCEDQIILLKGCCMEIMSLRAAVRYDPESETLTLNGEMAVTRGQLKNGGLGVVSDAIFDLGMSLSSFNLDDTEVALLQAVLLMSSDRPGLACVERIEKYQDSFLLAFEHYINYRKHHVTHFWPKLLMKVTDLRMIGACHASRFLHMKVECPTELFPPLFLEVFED
Sequence of Glucagon-like peptide 1 receptor (Homo sapiens) (P43220 whole entry, looked up): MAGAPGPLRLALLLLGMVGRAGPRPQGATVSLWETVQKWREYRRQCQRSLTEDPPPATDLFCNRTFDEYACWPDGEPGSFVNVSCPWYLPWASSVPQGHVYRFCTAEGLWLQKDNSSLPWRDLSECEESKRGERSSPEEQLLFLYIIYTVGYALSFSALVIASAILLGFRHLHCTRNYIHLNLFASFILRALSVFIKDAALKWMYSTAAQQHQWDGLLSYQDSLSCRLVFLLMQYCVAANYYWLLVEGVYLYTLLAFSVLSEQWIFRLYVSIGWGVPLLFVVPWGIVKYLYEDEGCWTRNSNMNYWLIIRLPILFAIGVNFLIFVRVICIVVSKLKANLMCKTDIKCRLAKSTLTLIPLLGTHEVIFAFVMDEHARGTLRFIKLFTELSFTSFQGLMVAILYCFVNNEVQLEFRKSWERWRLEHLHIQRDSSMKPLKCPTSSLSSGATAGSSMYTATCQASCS
Sequence of Glutaminase kidney isoform, mitochondrial (Homo sapiens) (O94925 whole entry, looked up, canonical isoform): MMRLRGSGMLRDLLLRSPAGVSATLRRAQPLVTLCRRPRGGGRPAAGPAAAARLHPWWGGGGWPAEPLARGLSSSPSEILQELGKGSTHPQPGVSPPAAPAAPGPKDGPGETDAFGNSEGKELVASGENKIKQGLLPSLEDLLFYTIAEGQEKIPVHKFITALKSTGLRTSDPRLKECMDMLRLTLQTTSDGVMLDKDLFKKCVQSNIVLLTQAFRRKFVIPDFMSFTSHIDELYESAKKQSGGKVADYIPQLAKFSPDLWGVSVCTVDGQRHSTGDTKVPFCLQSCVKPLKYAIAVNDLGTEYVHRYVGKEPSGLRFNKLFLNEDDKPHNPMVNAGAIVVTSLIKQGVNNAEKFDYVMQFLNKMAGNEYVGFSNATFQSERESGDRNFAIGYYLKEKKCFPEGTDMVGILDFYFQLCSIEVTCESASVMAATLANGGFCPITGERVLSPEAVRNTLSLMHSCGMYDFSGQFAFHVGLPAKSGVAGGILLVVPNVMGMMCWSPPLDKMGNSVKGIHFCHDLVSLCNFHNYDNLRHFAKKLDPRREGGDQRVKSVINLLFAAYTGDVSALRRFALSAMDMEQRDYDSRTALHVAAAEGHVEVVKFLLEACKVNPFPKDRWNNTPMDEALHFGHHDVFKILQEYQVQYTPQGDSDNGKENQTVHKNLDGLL

COc1ccc(C2(C#N)CCC(C(=O)O)CC2)cc1OC1CCCC1 (stereo unspecified)
inactive: Potency [1] | Potency [2] | Potency [3] | Potency [4]

Nc1ccc(S(N)(=O)=O)cc1
inactive: outcome [5] | outcome [6] | max response [8] 9.55% | activity change % (negative = inhibition) [9] -5.21% | Potency [2] | Potency [3] | Potency [4] | Potency [10]
-7.58%: max response [7]

Cc1ccc(S(=O)(=O)NC(=O)NN2CC3CCCC3C2)cc1 (stereo unspecified)
inactive: Potency [1]

COC(=O)C1=C(C)NC(C)=C(C(=O)OC(C)C)C1c1cccc2nonc12 (stereo unspecified)
inactive: Potency [1]

CC1Cc2ccccc2N1NC(=O)c1ccc(Cl)c(S(N)(=O)=O)c1 (stereo unspecified)
inactive: Potency [1] | Potency [2]

NS(=O)(=O)c1cc(C(=O)O)c(NCc2ccco2)cc1Cl
inactive: outcome [6] | activity change % (negative = inhibition) [9] -7.01% and -13.6% | Potency [2] | Potency [3] | Potency [4] | Potency [10]

N[C@@H](Cc1cc(I)c(Oc2cc(I)c(O)c(I)c2)c(I)c1)C(=O)O
inactive: outcome [5] | Potency [1] | Potency [2] | Potency [3] | Potency [4] | Potency [10]

CNC[C@H](O)c1ccc(O)c(O)c1
-9.39%: max response [7]
inactive: outcome [5] | outcome [6] | max response [8] -4.11% | Potency [1] | Potency [2] | Potency [3] | Potency [4] | Potency [11] | Potency [12]

COc1c2occc2cc2ccc(=O)oc12
inactive: outcome [5] | outcome [6] | max response [8] 1.26% and 12.5% | activity change % (negative = inhibition) [9] 4.14% and -14.9% | Potency [1] | Potency [2] | Potency [3] | Potency [4] | Potency [10]
0.567% and -6.27%: max response [7]

CC(=O)Nc1ccc(O)cc1
inactive: Potency [1] | Potency [2] | Potency [3]

CCc1nc(N)nc(N)c1-c1ccc(Cl)cc1
39.8 µM (active) and inactive: Potency [1]
8.81%: max response [7]
active: Potency [10] 9.99 µM
inactive: outcome [5] | outcome [6] | max response [8] -13% | activity change % (negative = inhibition) [9] 6.74% and -7.45% | Potency [2] | Potency [3] | Potency [4]

COc1c(O)cc2c(c1O)[C@@H]1O[C@H](CO)[C@@H](O)[C@H](O)[C@H]1OC2=O
inactive: Potency [1]

COC(=O)[C@H](Cc1ccccc1)NC(=O)[C@@H](N)CC(=O)O (H-Asp-Phe-OMe)
2.63% and 8.92%: max response [7]
inactive: outcome [5] | outcome [6] | max response [8] 1.69% and -7.67% | activity change % (negative = inhibition) [9] 6.56% and 1.22% | Potency [1] | Potency [2] | Potency [3] | Potency [4]

c1ccc2[nH]c(-c3cscn3)nc2c1
inactive: outcome [5] | outcome [6] | max response [8] 14% and 3.02% | activity change % (negative = inhibition) [9] -27.5% | Potency [1] | Potency [3] | Potency [4] | Potency [10]
-4.89% and -3.75%: max response [7]

CCCCC(CC)COC(=O)C(C#N)=C(c1ccccc1)c1ccccc1 (stereo unspecified)
-18.7%: max response [7]
inactive: max response [8] -7.69% | activity change % (negative = inhibition) [9] -9.58% | Potency [1] | Potency [2] | Potency [3] | Potency [10]

CN(C)c1ccc2nc3ccc(=[N+](C)C)cc-3sc2c1
-22.9%: max response [7]
inactive: outcome [6] | max response [8] -3.23% | activity change % (negative = inhibition) [9] 20.5% | Potency [1] | Potency [4]
active: Potency [3] 4.05 µM

CN1CCC(=C2c3ccccc3CCc3sccc32)CC1
active: Potency [1] 10 µM
inactive: Potency [2]

Cc1c(C(=O)NN2CCCCC2)nn(-c2ccc(Cl)cc2Cl)c1-c1ccc(Cl)cc1
inactive: Potency [2] | Potency [3]
active: Potency [1] 2.82 µM | Potency [4] 18.1 µM

O=c1c(O)c(-c2ccc(O)cc2O)oc2cc(O)cc(O)c12
active: Potency [1] 3.16 µM
inactive: outcome [6] | Potency [12] | outcome [13] | outcome [14]

CCOC(=O)C1=C[C@@H](OC(CC)CC)[C@H](NC(C)=O)[C@@H](N)C1
inactive: Potency [1]

Nc1nc(Cl)nc2c1ncn2[C@H]1C[C@H](O)[C@@H](CO)O1
-0.421% [at 92.2 µM]: viability (% of control) [18]
inactive: outcome [6] | max response [8] -2.35% | activity change % (negative = inhibition) [9] -1.32% | Potency [1] | outcome [16] | Potency [17] | Potency [19]
active: Potency [15] 27 µM
5.76%: max response [7]

CC1(C)NC(=O)N(c2ccc([N+](=O)[O-])c(C(F)(F)F)c2)C1=O
-4.34%: max response [7]
inactive: outcome [5] | outcome [6] | max response [8] 1.48% | Potency [1] | Potency [2] | Potency [3] | Potency [10] | Potency [11] | Potency [12] | outcome [13] | outcome [14]

Cc1ccc(C)c(OCCCC(C)(C)C(=O)O)c1
inactive: outcome [5] | outcome [6] | max response [8] 1.18% and -8.41% | activity change % (negative = inhibition) [9] -13.4% and -13.2% | Potency [1] | Potency [2] | Potency [3] | Potency [4] | Potency [10]
4.23% and -4.48%: max response [7]
